# The supplement of paper PMC8728848
# Only a selection was taken, and the strongest signals are over-represented in it overall.
# B1: Langerin (Homo sapiens), Q9UJ71 (protein)
# chain: STLNAQIPELKSDLEKASALNTKIRALQGSLENMSKLLKRQNDILQVVSQGWKYFKGNFYYFSLIPKTWYSAEQFCVSRNSHLTSVTSESEQEFLYKTAGGLIYWIGLTKAGMEGDWSWVDDTPFNKVQSARFWIPGEPNDAGNNEHCGNIKAPSLQAWNDAPCDITFLFICKRPYVPSEP
# Key:
# Test in all cases: glycan array binding signal (z-score within array); higher = stronger binding
# Conditions in all cases: glycan notation: IUPAC condensed, linker removed; mutation: N288D, K313I
# [1] = target: Fuc(a1-2)Gal(b1-3)GlcNAc(b1-3)[Fuc(a1-2)Gal(b1-3)GlcNAc(b1-6)]GalNAc
# In short: (§1)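 Glycan array data came from 3228 arrays in the Consortium for Functional Glycomics database, and only arrays with an available protein sequence were kept. Glycan names were put into IUPAC-condensed notation, and columns mapping to the same glycan were averaged. The binding signal is a within-array Z-score, averaged across arrays of one protein sequence run at different concentrations or buffers and across linkers. A negative Z-score can be read as non-binding.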
# [2] = target: Fuc(a1-2)Gal(b1-3)GlcNAc(b1-3)[Gal(b1-4)GlcNAc(b1-6)]Gal(b1-4)Glc
# In short: as §1
# [3] = target: Fuc(a1-2)Gal(b1-4)Fuc(a1-3)]GlcNAc(b1-2)Man(a1-3)[Fuc(a1-2)Gal(b1-4)[Fuc(a1-3)]GlcNAc(b1-2)Man(a1-6)]Man(b1-4)GlcNAc(b1-4)GlcNAc
# In short: as §1
# [4] = target: Fuc(a1-2)Gal(b1-4)GlcNAc(b1-2)Man(a1-3)[Fuc(a1-2)Gal(b1-4)GlcNAc(b1-2)Man(a1-6)]Man(b1-4)GlcNAc(b1-4)GlcNAc
# In short: as §1
# [5] = target: Fuc(a1-2)Gal6S(b1-3)GlcNAc
# In short: as §1
# [6] = target: Fuc(a1-2)[GalNAc(a1-3)]Gal(b1-3)GlcNAc(b1-6)GalNAc
# In short: as §1
# [7] = target: Fuc(a1-2)[GalNAc(a1-3)]Gal(b1-4)GlcNAc
# In short: as §1
# [8] = target: Fuc(a1-2)[GalNAc(a1-3)]Gal(b1-4)GlcNAc(b1-3)GalNAc
# In short: as §1
# [9] = target: Fuc(a1-2)[GalNAc(a1-3)]Gal(b1-4)[Fuc(a1-3)]GlcNAc(b1-3)GalNAc
# In short: as §1
# [10] = target: Fuc(a1-2)[GalNAc(a1-4)]Gal(b1-4)GlcNAc
# In short: as §1
# [11] = target: Fuc(a1-3)[Gal3S(b1-4)]GlcNAc
# In short: as §1
# [12] = target: Gal(a1-3)Gal(b1-3)GlcNAc(b1-6)GalNAc
# In short: as §1
# [13] = target: Gal(a1-3)Gal(b1-3)[Fuc(a1-4)]GlcNAc(b1-2)Man(a1-3)[Gal(a1-3)Gal(b1-3)[Fuc(a1-4)]GlcNAc(b1-2)Man(a1-6)]Man(b1-4)GlcNAc(b1-4)GlcNAc
# In short: as §1
# [14] = target: Gal(b1-3)GalNAc(a1-3)[Fuc(a1-2)]Gal(b1-4)Glc
# In short: as §1
# [15] = target: Gal(b1-3)GlcNAc(b1-3)Gal(b1-4)GlcNAc(b1-2)[Gal(b1-3)GlcNAc(b1-3)Gal(b1-4)GlcNAc(b1-6)]Man(a1-6)[Gal(b1-3)GlcNAc(b1-3)Gal(b1-4)GlcNAc(b1-2)Man(a1-3)]Man(b1-4)GlcNAc(b1-4)[Fuc(a1-6)]GlcNAc
# In short: as §1
# [16] = target: Gal(b1-3)GlcNAc(b1-3)Gal(b1-4)GlcNAc(b1-3)Gal(b1-4)GlcNAc(b1-2)[Gal(b1-3)GlcNAc(b1-3)Gal(b1-4)GlcNAc(b1-3)Gal(b1-4)GlcNAc(b1-6)]Man(a1-6)[Gal(b1-3)GlcNAc(b1-3)Gal(b1-4)GlcNAc(b1-3)Gal(b1-4)GlcNAc(b1-2)Man(a1-3)]Man(b1-4)GlcNAc(b1-4)[Fuc(a1-6)]GlcNAc
# In short: as §1
# [17] = target: Gal(b1-3)[Neu5Ac(a2-6)]GalNAc
# In short: as §1
# [18] = target: Gal(b1-4)GlcNAc(b1-2)Man(a1-3)[GlcNAc(b1-4)][Gal(b1-4)GlcNAc(b1-2)Man(a1-6)]Man(b1-4)GlcNAc(b1-4)GlcNAc
# In short: as §1
# [19] = target: Gal(b1-4)GlcNAc(b1-2)[Gal(b1-4)GlcNAc(b1-4)]Man(a1-3)[Gal(b1-4)GlcNAc(b1-2)[Gal(b1-4)GlcNAc(b1-6)]Man(a1-6)]Man(b1-4)GlcNAc(b1-4)GlcNAc
# In short: as §1
# [20] = target: Gal3S(b1-4)[Fuc(a1-3)]GlcNAc6S
# In short: as §1
# [21] = target: Gal3S4S(b1-4)GlcNAc
# In short: as §1
# [22] = target: Gal3S6S(b1-4)GlcNAc
# In short: as §1
# [23] = target: GalNAc(b1-3)Gal
# In short: as §1
# [24] = target: GalNAc(b1-4)GlcNAc(b1-2)Man(a1-3)[GalNAc(b1-4)GlcNAc(b1-2)Man(a1-6)]Man(b1-4)GlcNAc(b1-4)GlcNAc
# In short: as §1
# [25] = target: GalNAc(b1-6)GalNAc
# In short: as §1
# [26] = target: GalNAc3S(b1-4)[Fuc(a1-3)]GlcNAc
# In short: as §1
# [27] = target: GlcNAc(a1-4)Gal(b1-4)GlcNAc(b1-3)Gal(b1-4)Glc
# In short: as §1
# [28] = target: GlcNAc(a1-6)Gal(b1-4)GlcNAc
# In short: as §1
binder,measurement,setting,value
B1,glycan array binding signal (z-score),[1],0.215
same,glycan array binding signal (z-score),[2],-0.246
same,glycan array binding signal (z-score),[3],-0.237
same,glycan array binding signal (z-score),[4],-0.023
same,glycan array binding signal (z-score),[5],-0.321
same,glycan array binding signal (z-score),[6],0.089
same,glycan array binding signal (z-score),[7],-0.27
same,glycan array binding signal (z-score),[8],-0.041
same,glycan array binding signal (z-score),[9],1.92
same,glycan array binding signal (z-score),[10],-0.285
same,glycan array binding signal (z-score),[11],0.041
same,glycan array binding signal (z-score),[12],10.4
same,glycan array binding signal (z-score),[13],-0.042
same,glycan array binding signal (z-score),[14],-0.171
same,glycan array binding signal (z-score),[15],5.7
same,glycan array binding signal (z-score),[16],7.74
same,glycan array binding signal (z-score),[17],-0.085
same,glycan array binding signal (z-score),[18],-0.237
same,glycan array binding signal (z-score),[19],-0.351
same,glycan array binding signal (z-score),[20],-0.1
same,glycan array binding signal (z-score),[21],-0.333
same,glycan array binding signal (z-score),[22],-0.209
same,glycan array binding signal (z-score),[23],-0.289
same,glycan array binding signal (z-score),[24],-0.176
same,glycan array binding signal (z-score),[25],-0.255
same,glycan array binding signal (z-score),[26],0.095
same,glycan array binding signal (z-score),[27],-0.192
same,glycan array binding signal (z-score),[28],-0.229
